# Test results published in PubChem BioAssay AID1508635 (National Center for Advancing Translational Sciences (NCATS), 2021).
# Results filed as inconclusive are left out. A call without a number means that no potency is given here. Active and inactive are the calls of the source. Calls come from the whole dose curve; as a rule, active = well fitted inhibition curve with a large enough effect; inconclusive = small, poorly fitted or top-dose-only effect; inactive = no such curve, though single readings can be large or run the other way. Numbered stars: 1 amine (or outer) side, 2 acyl side, 3 side chain; on linkers, the order of the positions; unused ones are H or OH. Bridge positions count the residues as written; N and C are the ends. Square brackets hold non-standard residues; d marks the D form. Peptide text beside a SMILES is read from it. I, II: the chains in the order shown. ξ: configuration not given here. Actinocin(9to1) = Cc1c2oc3c(C)ccc(C(=O)[*:1])c3nc-2c(C(=O)[*:2])c(N)c1=O; ξNMeV = CNC(C(=O)O)C(C)C; ξV = CC(C)C(N)C(=O)O; Sar = CNCC(=O)O
# Tested on: zebrafish Abcb4 (ABCB1 homolog)
# Assay: qHTS for characterization and localization of zebrafish homologs of the human ABCB1 multidrug transporter: ABCB4 transfected cells
# Details: CellTiter-Glo viability luminescence, 72 h; series mostly up to 46.1 µM
# In short: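 About 90 known P-gp substrates were titrated onto four cell lines: vector control, MDR-19 (human P-gp) and zebrafish Abcb4 or Abcb5 transfectants. After 72 h, ATP luminescence (CellTiter-Glo) gave curves; cytotoxic required AC50 < 10 uM, >50% response and inhibitory curve class.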
Compound,Potency,"activity change, negative = inhibition"
CCn1c(-c2nonc2N)nc2c(C#CC(C)(C)O)ncc(OC[C@H]3CCCNC3)c21,inactive,–
COCCn1c2c([n+](Cc3cnccn3)c1C)C(=O)c1ccccc1C2=O,inactive,–
CC1(C)CC[C@]2(C(=O)OC3OC(CO)C(O)C(O)C3O)CC[C@]3(C)C(=CCC4[C@@]5(C)CC[C@H](OC6OC(C(=O)O)C(O)C(O)C6O)C(CO)(CO)C5CC[C@]43C)[C@@H]2C1 (stereo partly drawn),inactive,–
C=C1CO[C@@]2(O[C@H]3CC4C5CC=C6C[C@@H](O)C[C@@H](O[C@@H]7OC[C@H](O)[C@H](O[C@@H]8OC[C@@H](O)[C@H](O)[C@H]8O)[C@H]7O[C@@H]7O[C@@H](C)[C@H](OC(C)=O)[C@@H](OC(C)=O)[C@H]7OC(C)=O)[C@]6(C)C5CC[C@]4(C)[C@@H]3[C@@H]2C)[C@@H](O)[C@H]1OC1OC(C)C(O)C(O)C1O (stereo partly drawn),–,4.44% [at 8.96 µM] (inactive)
CN(C)C/C=C/C(=O)Nc1cccc(C(=O)Nc2ccc(Nc3nccc(-c4cccnc4)n3)cc2)c1,inactive,–
COC(C(=O)N1Cc2[nH]nc(NC(=O)c3ccc(N4CCN(C)CC4)cc3)c2C1)c1ccccc1 (stereo not drawn),inactive,–
C#CCN(Cc1cc2c(=O)n(C)c(CN3CCN(C)CC3)nc2cc1Cl)c1ccc(C(=O)NCc2cccnc2)cc1,inactive,–
"Cc1c2oc3c(C)ccc(C(=O)N[C@@H]4C(=O)NC(C(C)C)C(=O)N5CCC[C@H]5C(=O)N(C)CC(=O)N(C)C(C(C)C)C(=O)O[C@@H]4C)c3nc-2c(C(=O)N[C@@H]2C(=O)NC(C(C)C)C(=O)N3CCC[C@H]3C(=O)N(C)CC(=O)N(C)C(C(C)C)C(=O)O[C@@H]2C)c(N)c1=O (stereo partly drawn) (I: T[ξV]P[Sar][ξNMeV] / II: T[ξV]P[Sar][ξNMeV]; ester I:1-I:C, II:1-II:C; linker I:N-II:N via Actinocin(9to1))",418 nM (active),–
